From PubChem BioAssay (NCATS)
Results filed as inconclusive are left out. A call without a number means that no potency is given here. A number with no mark means an inactive call. Calls of active or inactive are those of the source. Calls come from the whole dose curve; as a rule, active = well fitted curve in the direction sought with a large enough effect; inconclusive = small, poorly fitted or top-dose-only effect, or another doubt; inactive = no such curve, though single readings can be large; an effect the other way counts as inactive or inconclusive.

Key:
[1] = molecular target: Rap guanine nucleotide exchange factor 3 (Homo sapiens) (UniProt O95398); assay: Confirmatory qHTS for antagonist of cAMP-regulated guanine nucleotide exchange factor 3 (EPAC1) (AID 1645880); note: nearly all actives have a fitted effect of over 55% in size; note: potency is the fitted concentration of half-maximal effect
Outline: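 Released BODIPY-GDP fluoresces less than Rap1-bound BODIPY-GDP; the signal is followed at 480/540 nm at 5-min intervals over 30 min, after 5 min at room temperature. Reactions contain 100 nM EPAC1, 250 nM RAP1B-BODIPY-GDP and 50 uM GDP; results are normalized to ATA and DMSO.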

[2] = molecular target: Rap guanine nucleotide exchange factor 3 (Homo sapiens) (UniProt O95398); assay: Confirmatory qHTS for agonist of cAMP-regulated guanine nucleotide exchange factor 3 (EPAC1) (AID 1645881); note: nearly all actives have a fitted effect of over 75% in size; note: potency is the fitted concentration of half-maximal effect;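 for activation: EPAC1 catalysed release of BODIPY-GDP from Rap1B seen as fluorescence loss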
[3] = molecular target: Rap guanine nucleotide exchange factor 4 (Homo sapiens) (UniProt Q8WZA2); assay: Confirmatory qHTS for agonist of cAMP-regulated guanine nucleotide exchange factor 4 (EPAC2) (AID 1645884);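 note: nucleotide exchange releases bodipy-GDP from Rap1 and this lowers its fluorescence; nearly all actives have a fitted effect of over 65% in size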; note: potency is the fitted concentration of half-maximal effect
[4] = molecular target: Rap guanine nucleotide exchange factor 4 (Homo sapiens) (UniProt Q8WZA2); assay: Confirmatory qHTS for antagonist of cAMP-regulated guanine nucleotide exchange factor 4 (EPAC2) (AID 1645885); note: nearly all actives have a fitted effect of over 25% in size; note: potency is the fitted concentration of half-maximal effect
[5] = molecular target: Rap guanine nucleotide exchange factor 3 (Homo sapiens) (UniProt O95398); assay: Counterscreen qHTS for antagonist of cAMP-regulated guanine nucleotide exchange factor 3 (EPAC1) (AID 1645888)
Outline: (§1)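 Rap1B–BODIPY-GDP (250 nM) with 50 uM GDP; compounds pin-transferred to 9.74 nM–152 uM final (activator) or from 7.32 nM upwards (inhibitor). Fluorescence Ex/Em 480/540 nm read at 5 and 30 min, then after adding cAMP or buffer, at room temperature.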

[6] = molecular target: Rap guanine nucleotide exchange factor 3 (Homo sapiens) (UniProt O95398); assay: Counterscreen qHTS for agonist of cAMP-regulated guanine nucleotide exchange factor 3 (EPAC1) (AID 1645889); note: nearly all actives have a fitted effect of over 40% in size; note: potency is the fitted concentration of half-maximal effect
Outline: as §1

Rap guanine nucleotide exchange factor 4 (Homo sapiens), sequence (Q8WZA2 whole entry, looked up): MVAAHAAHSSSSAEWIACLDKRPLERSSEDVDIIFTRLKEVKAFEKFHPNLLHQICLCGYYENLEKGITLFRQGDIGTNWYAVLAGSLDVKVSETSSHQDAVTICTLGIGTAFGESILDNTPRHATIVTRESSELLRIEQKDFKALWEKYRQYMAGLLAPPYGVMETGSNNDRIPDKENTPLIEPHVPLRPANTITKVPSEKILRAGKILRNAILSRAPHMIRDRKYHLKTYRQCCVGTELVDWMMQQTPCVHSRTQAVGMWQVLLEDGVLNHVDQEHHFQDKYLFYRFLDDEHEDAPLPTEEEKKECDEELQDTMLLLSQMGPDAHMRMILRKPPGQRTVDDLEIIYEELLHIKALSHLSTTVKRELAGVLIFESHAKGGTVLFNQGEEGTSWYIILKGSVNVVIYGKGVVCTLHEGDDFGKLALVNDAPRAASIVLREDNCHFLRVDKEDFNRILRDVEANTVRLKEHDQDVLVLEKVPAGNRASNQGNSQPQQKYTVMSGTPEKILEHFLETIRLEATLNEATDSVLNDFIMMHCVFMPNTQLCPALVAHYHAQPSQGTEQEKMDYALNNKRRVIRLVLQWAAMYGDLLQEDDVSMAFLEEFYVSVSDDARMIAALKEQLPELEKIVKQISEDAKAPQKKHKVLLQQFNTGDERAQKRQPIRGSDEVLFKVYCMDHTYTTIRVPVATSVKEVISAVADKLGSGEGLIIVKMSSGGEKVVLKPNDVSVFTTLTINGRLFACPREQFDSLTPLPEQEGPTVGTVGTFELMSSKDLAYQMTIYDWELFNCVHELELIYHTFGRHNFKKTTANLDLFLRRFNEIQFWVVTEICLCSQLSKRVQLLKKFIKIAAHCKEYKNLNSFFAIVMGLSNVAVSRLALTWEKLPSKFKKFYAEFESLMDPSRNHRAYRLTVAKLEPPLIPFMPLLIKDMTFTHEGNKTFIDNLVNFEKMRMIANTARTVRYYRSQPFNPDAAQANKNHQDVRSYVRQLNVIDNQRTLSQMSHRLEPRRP
Rap guanine nucleotide exchange factor 3 (Homo sapiens), sequence (O95398 whole entry, looked up): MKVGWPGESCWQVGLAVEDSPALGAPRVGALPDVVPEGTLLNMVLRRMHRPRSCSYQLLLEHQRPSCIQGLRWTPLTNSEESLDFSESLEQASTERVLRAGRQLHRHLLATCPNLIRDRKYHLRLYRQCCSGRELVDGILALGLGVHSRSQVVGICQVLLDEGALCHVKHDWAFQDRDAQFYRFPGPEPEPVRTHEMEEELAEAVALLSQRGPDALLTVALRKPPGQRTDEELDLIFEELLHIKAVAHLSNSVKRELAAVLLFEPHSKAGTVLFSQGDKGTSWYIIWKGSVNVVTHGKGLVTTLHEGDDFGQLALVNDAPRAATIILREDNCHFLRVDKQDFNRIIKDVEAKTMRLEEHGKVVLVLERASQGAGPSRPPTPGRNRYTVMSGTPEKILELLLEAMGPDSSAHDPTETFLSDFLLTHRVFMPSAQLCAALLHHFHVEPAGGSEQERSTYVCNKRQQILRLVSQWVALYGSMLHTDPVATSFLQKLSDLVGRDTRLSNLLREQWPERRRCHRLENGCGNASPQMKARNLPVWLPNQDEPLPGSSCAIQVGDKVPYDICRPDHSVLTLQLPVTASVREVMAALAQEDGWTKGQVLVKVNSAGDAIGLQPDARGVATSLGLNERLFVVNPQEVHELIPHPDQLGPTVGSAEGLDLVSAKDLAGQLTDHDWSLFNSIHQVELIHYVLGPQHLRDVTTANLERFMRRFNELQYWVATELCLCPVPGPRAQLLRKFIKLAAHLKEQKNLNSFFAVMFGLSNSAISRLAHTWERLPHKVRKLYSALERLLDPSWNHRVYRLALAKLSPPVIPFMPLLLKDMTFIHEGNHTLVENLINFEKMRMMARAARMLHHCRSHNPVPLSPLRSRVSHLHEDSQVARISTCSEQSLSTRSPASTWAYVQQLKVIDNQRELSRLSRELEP

Structure (SMILES)	Potency [1]	Potency [2]	Potency [3]	Potency [4]	Potency [5]	outcome [4]	activation [3]	activity change, negative = inhibition [5]	Potency [6]	activation [6]
COc1cc(OC)c(NC(=O)N2CCC(CN3CCOCC3)CC2)cc1Cl	inactive	inactive	inactive	inactive	inactive	–	–	–	–	–
O=C(O)c1ccc(C=C(c2nc3ccccc3s2)c2nc3ccccc3s2)cc1	42.6 µM (active)	inactive	inactive	inactive	inactive	–	–	–	–	–
COC(=O)C1=NNCC12CC(=O)N(c1ccc(Br)cc1)C2=O (configuration not stated)	inactive	inactive	inactive	inactive	inactive	–	–	–	–	–
Cc1ccc(C(=O)Nc2ccc(N3CCOCC3)c3nonc23)cc1[N+](=O)[O-]	47.8 µM (active)	inactive	inactive	inactive	inactive	–	–	–	–	–
Clc1ccc(NCc2nc3ccccc3n2CCOc2ccccc2)cc1	inactive	inactive	inactive	–	inactive	inactive [at 12.7 µM]	–	–	–	–
CCCC(C(=O)Nc1ccc(C)c(S(=O)(=O)N2CCOCC2)c1)c1ccccc1 (configuration not stated)	inactive	inactive	–	inactive	–	–	4.3% [at 17.1 µM, percent relative to cAMP agonist control]	-29.6% [at 30.8 µM]	–	–
COc1ccc(N2CCN(S(=O)(=O)c3cc4c(cc3C)NC(=O)CO4)CC2)cc1	inactive	inactive	inactive	inactive	inactive	–	–	–	–	–
Cn1nc(-c2ccccn2)nc2c(=O)n(C)c(=O)nc1-2	1.69 µM (active)	inactive	inactive	inactive	inactive	–	–	–	–	–
S=C(Nc1ccccc1)Nc1ccccn1	inactive	inactive	–	inactive	–	–	9.11% [at 17.1 µM, percent relative to cAMP agonist control]	9.21% [at 30.8 µM]	–	–
Cc1cc(Nc2cccc(C(F)(F)F)c2)nc2ccc(NC(=O)c3ccc(N(C)C)cc3)cc12	inactive	inactive	inactive	inactive	inactive	–	–	–	–	–
Cc1ccc2c(c1)c1c3n2CCN(C(=O)C2CC2)C3CCC1 (configuration not stated)	inactive	inactive	inactive	75.7 µM (active)	inactive	–	–	–	–	–
COc1cc(Cl)c(C)cc1NC(=O)CSc1cc(Cl)ccc1Cl	67.5 µM (active)	inactive	inactive	inactive	inactive	–	–	–	–	–
CCCCCNC(=O)C(c1cc2ccccc2o1)n1c(=O)c(-c2ccco2)nc2ccccc21 (configuration not stated)	16.9 µM (active)	inactive	inactive	10.7 µM (active)	inactive	–	–	–	–	–
O=C(CSc1nnc(SCc2ccccc2)s1)N/N=C/C=C/c1ccco1	12.6 µM (active)	inactive	–	inactive	–	–	3.41% [at 17.1 µM, percent relative to cAMP agonist control]	-6.93% [at 30.8 µM]	–	–
COc1ccc2c(c1)c1nnc(SCC(=O)NC3CC3)nc1n2C	inactive	inactive	inactive	84.9 µM (active)	inactive	–	–	–	–	–
COC(=O)CSc1nc2sc3c(c2c(=O)n1-c1ccc(OC)cc1)CCN(C)C3	inactive	inactive	inactive	inactive	inactive	–	–	–	–	–
O=C1S/C(=C\c2ccc(N3CCOCC3)o2)C(=O)N1c1ccccc1	inactive	inactive	inactive	inactive	inactive	–	–	–	–	–
COc1ccc(S(=O)(=O)N2C(=O)/C(=C3\SC(N)=NC3=O)c3ccccc32)cc1	inactive	inactive	inactive	inactive	inactive	–	–	–	–	–
CC(C)OP(=O)(c1ccc(N(C)C)cc1)C(Nc1ccccc1)c1ccccc1 (configuration not stated)	inactive	inactive	inactive	inactive	inactive	–	–	–	–	–

Structure (SMILES)	Potency [1]	Potency [2]	Potency [3]	Potency [4]	Potency [5]	outcome [4]	activation [3]	activity change, negative = inhibition [5]	Potency [6]	activation [6]
CN1\C(=C/C=C/C=C/C=[N+](C)C)C(C)(C)c2ccccc21	39.8 µM (active)	inactive	–	inactive	–	–	2.26% [at 17.1 µM, percent relative to cAMP agonist control]	43.3% [at 30.8 µM]	–	–
COc1ccc2oc(C)c(C(=O)c3ccc(C)cc3)c2c1	inactive	inactive	–	inactive	–	–	14.7% [at 17.1 µM, percent relative to cAMP agonist control]	-20.6% [at 30.8 µM]	–	–
CCN1C/C(=C/c2ccc(N3CCOCC3)cc2)C(=O)/C(=C/c2ccc(N3CCOCC3)cc2)C1	inactive	100 µM (active)	100 µM (active)	67.5 µM (active)	inactive	–	–	–	39.8 µM (active)	–
O=C(O)COc1ccc(NC(=O)C(c2ccccc2)c2ccccc2)cc1	inactive	inactive	inactive	33.8 µM (active)	inactive	–	–	–	–	–
CCc1cccc2cc3c(N)c(C(=O)Nc4ccc(S(=O)(=O)N5CCCC5)cc4)sc3nc12	75.7 µM (active)	inactive	inactive	67.5 µM (active)	inactive	–	–	–	inactive	–
Cn1c(N)c(C(=O)COC(=O)COc2ccccc2C#N)c(=O)n(C)c1=O	inactive	inactive	–	inactive	–	–	1.14% [at 17.1 µM, percent relative to cAMP agonist control]	3.67% [at 30.8 µM]	–	3.75% [at 30.8 µM]
COc1cccc(CN2CC(O)=C(c3nc(-c4ccc(Cl)cc4)cs3)C2=N)c1	inactive	inactive	–	inactive	–	–	0.958% [at 17.1 µM, percent relative to cAMP agonist control]	-19.7% [at 30.8 µM]	–	0.754% [at 30.8 µM]
O=C(O)c1ccccc1NS(=O)(=O)c1ccc(N/N=C/c2ccc(O)c(O)c2)c([N+](=O)[O-])c1	8.91 µM (active)	inactive	–	inactive	–	–	-3.03% [at 17.1 µM, percent relative to cAMP agonist control]	-1.88% [at 30.8 µM]	–	24.6% [at 30.8 µM]
COC(=O)c1ccc2c(=O)n3nc(Nc4cc(OC)ccc4OC)sc3nc2c1	inactive	inactive	inactive	inactive	inactive	–	–	–	–	–
O=C(O)CN1C(=O)/C(=C\c2cc(Br)ccc2OCc2ccccc2F)SC1=S	35.5 µM (active)	inactive	–	inactive	–	–	4.56% [at 17.1 µM, percent relative to cAMP agonist control]	18.9% [at 30.8 µM]	–	–
O=C(O)c1[nH]c2ccccc2c1C(c1cc(Br)ccc1O)c1c(C(=O)O)[nH]c2ccccc12	39.8 µM (active)	inactive	–	inactive	–	–	11.5% [at 17.1 µM, percent relative to cAMP agonist control]	-16.3% [at 30.8 µM]	–	–
COc1ccccc1N1CCN(c2ncnc3onc(-c4ccc(F)cc4)c23)CC1	inactive	inactive	inactive	inactive	inactive	–	–	–	inactive	–
COc1cc(/C=C2\SC(=O)NC2=O)ccc1Oc1ccc([N+](=O)[O-])cc1[N+](=O)[O-]	42.6 µM (active)	inactive	inactive	inactive	inactive	–	–	–	inactive	–
Cc1ccc2[nH]cc(C(c3ccccc3)c3cccs3)c2c1 (configuration not stated)	inactive	inactive	inactive	–	inactive	inactive [at 12.7 µM]	–	–	inactive	–
CCC(=O)N1c2nc(C(C)C)nn2C2(CCCCC2)[C@@H]2CCCC[C@@H]21	inactive	inactive	inactive	–	inactive	inactive [at 12.7 µM]	–	–	inactive	–
CCSc1nc2ccccc2c(OCc2ccccc2Cl)c1C(=O)OC	inactive	inactive	inactive	inactive	inactive	–	–	–	inactive	–
C=CCOc1ccc(/C=C2\SC(=S)N(NS(=O)(=O)c3ccc(C)cc3)C2=O)cc1	21.3 µM (active)	inactive	inactive	inactive	inactive	–	–	–	inactive	–
O=C(COc1ccc2ccccc2c1)Nc1cccc(C(=O)Nc2ccccc2C(=O)O)c1	33.8 µM (active)	inactive	inactive	47.8 µM (active)	inactive	–	–	–	inactive	–
